{"source": "PubChem BioAssay AID602412", "about": "(Johns Hopkins Ion Channel Center, 2012)", "note": "The other results are listed elsewhere or left out. Activity calls are given as the source filed them.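 Rule for the calls: active = calcium signal rise, corrected for plate position, at least 3 library SD high, with starting brightness within 5 such deviations; inactive = the rest.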", "data": [{"molecular_target": "Mas-related G-protein coupled receptor member X1 (Homo sapiens) (UniProt Q96LB2)", "sequence (Q96LB2 whole entry, looked up)": "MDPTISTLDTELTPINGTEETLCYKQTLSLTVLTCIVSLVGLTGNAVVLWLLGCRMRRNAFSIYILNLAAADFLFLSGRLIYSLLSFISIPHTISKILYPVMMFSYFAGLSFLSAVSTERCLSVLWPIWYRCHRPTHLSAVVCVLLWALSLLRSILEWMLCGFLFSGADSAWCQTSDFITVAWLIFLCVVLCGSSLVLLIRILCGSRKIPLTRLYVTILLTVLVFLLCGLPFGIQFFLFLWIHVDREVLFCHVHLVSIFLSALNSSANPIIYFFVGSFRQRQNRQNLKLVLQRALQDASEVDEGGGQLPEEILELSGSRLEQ", "experiment": "MrgX1 receptor agonists, duplicate retest, confirmation, HEK293 cells, Fluo-4 calcium flux (AID 602412)", "details": "MrgX1-HEK293, Fluo-4 calcium fluorescence, FDSS, at 10 µM; stronger effect = higher value", "values": [{"compound": "O=C(Nc1nnc(-c2ccccc2)o1)c1cc(-c2cccs2)nc2ccccc12", "activation": "141% (active)"}, {"compound": "COc1ccc2c(c1)OC(O)(C(F)(F)C(F)F)CC2=O", "note": "(centres undefined)", "activation": "373% (active)"}, {"compound": "O=C1Cc2ccccc2Sc2ccc(Cl)cc21", "activation": "104% (active)"}, {"compound": "CCCc1nc2c(c(=O)c3ccccc3n2C)c(=O)n1C1CCCCCC1", "activation": "149% (active)"}, {"compound": "CCN(CC)c1ccc2oc(=O)c(C)nc2c1", "outcome": "inactive"}, {"compound": "O=C(CCN1CCc2ccccc2C(O)(c2ccccc2)C1)c1ccc2c(c1)OCCO2", "note": "(centres undefined)", "activation": "192% (active)"}, {"compound": "CC(C)(C)Nc1c(-c2cccs2)nc2ccccn12", "activation": "181% (active)"}, {"compound": "Cc1ccc(-n2[nH]c(C)c(/C=N/N3C(=O)c4cccc5cccc(c45)C3=O)c2=O)cc1", "activation": "601% (active)"}, {"compound": "Fc1ccc2[nH]c3c(N4CCSCC4)ncnc3c2c1", "activation": "252% (active)"}, {"compound": "COc1ccc(C(=O)NNC(=S)NC(=O)c2ccccc2)cc1", "activation": "570% (active)"}, {"compound": "Cc1ccc(NC2(C#N)C(=O)Nc3ccccc32)cc1", "note": "(centres undefined)", "activation": "191% (active)"}, {"compound": "N=C(N)SCc1cccc2ccccc12", "activation": "199% (active)"}, {"compound": "Cc1c(C)c2c(OCC(=O)N[C@@H](C(=O)O)c3ccccc3)cc3c(c2oc1=O)CCC(C)(C)O3", "outcome": "inactive"}, {"compound": "COC(=O)c1ccc(C2C3=C(Nc4nnnn42)c2ccccc2OC3)cc1", "note": "(centres undefined)", "outcome": "inactive"}, {"compound": "Cc1cc2oc3ccc(NCCC4CCCN4C)cc3c(=O)c2cc1C", "note": "(centres undefined)", "activation": "311% (active)"}, {"compound": "CCCc1[nH]nc2c1C(c1ccc(Br)s1)C(C#N)=C(N)O2", "note": "(centres undefined)", "activation": "141% (active)"}, {"compound": "CC(Oc1ccc2ccccc2c1)C(=O)NNC(=S)NC(=O)c1ccco1", "note": "(centres undefined)", "activation": "265% (active)"}, {"compound": "COc1ccc(OC)c(C(=O)c2ccc(Cl)cc2)c1", "outcome": "inactive"}, {"compound": "CC1(C(=O)O)CCC(C(=O)Nc2ccc(Cl)c(Cl)c2)C1(C)C", "note": "(centres undefined)", "activation": "149% (active)"}, {"compound": "CCCCC(=O)NNC(=S)NC(=O)C(c1ccccc1)c1ccccc1", "outcome": "inactive"}, {"compound": "COc1ccc(Nc2nc(-c3cccnc3)nc3ccccc23)cn1", "activation": "127% (active)"}, {"compound": "COc1ccc(C(=O)NC(=S)NNC(=O)CCc2ccccc2)cc1", "activation": "595% (active)"}, {"compound": "COC(=O)c1ccc(COC(=O)C2CCN(S(=O)(=O)c3c(Cl)cccc3Cl)CC2)o1", "outcome": "inactive"}, {"compound": "COc1ccccc1N(CC(=O)N1CCCCC1)S(=O)(=O)c1ccccc1", "activation": "356% (active)"}, {"compound": "OCc1ccc(OCCCOc2cccc3cccnc23)cc1", "outcome": "inactive"}, {"compound": "Cc1onc(-c2ccccc2)c1C(=O)NNC(=S)NC(=O)c1ccc(F)cc1", "activation": "636% (active)"}, {"compound": "Cc1nc(C)c(-c2csc(NCCc3ccccc3)n2)s1", "activation": "170% (active)"}, {"compound": "O=C(Nc1ccccc1)c1nnsc1S(=O)(=O)c1ccc(Cl)cc1", "activation": "210% (active)"}, {"compound": "Cc1ccnc(-n2sc3ccccc3c2=O)n1", "activation": "170% (active)"}, {"compound": "CC(C)CC(=O)NC(=S)NNC(=O)c1cccc([N+](=O)[O-])c1", "activation": "268% (active)"}, {"compound": "CCOC(=O)c1[nH]c2ccc(C)cc2c1N=C(C)N(C)C", "activation": "185% (active)"}, {"compound": "O=c1c2cc(Br)ccc2nc(-c2cccc(Cl)c2)n1O", "activation": "415% (active)"}, {"compound": "CC1CCCCN1S(=O)(=O)c1ccc(C(=O)Nc2nnc(-c3cccs3)o2)cc1", "note": "(centres undefined)", "activation": "88.3% (active)"}, {"compound": "CCCc1cc(=S)n2c([nH]c3ccccc32)c1C#N", "activation": "266% (active)"}, {"compound": "O=C(CC(O)(C(F)(F)F)C(F)(F)F)Nc1ccc(Cl)c(Cl)c1", "activation": "242% (active)"}, {"compound": "CC(=O)OC(C)C[N+](C)(C)C", "note": "(centres undefined)", "activation": "483% (active)"}, {"compound": "COc1ccc(C(=O)NC(=S)NNC(=O)c2c(-c3ccccc3)noc2C)cc1", "activation": "506% (active)"}, {"compound": "Cc1[nH][nH]c(=O)c1C(c1ccc(-c2ccc(Cl)cc2)o1)c1c(C)[nH][nH]c1=O", "activation": "187% (active)"}, {"compound": "O=C1C(=O)N(CC2COc3ccccc3O2)c2ccccc21", "note": "(centres undefined)", "activation": "226% (active)"}]}]}
